Counter-ions that a name gives are not always drawn. ± gives the standard deviation of the averaged measurements.
Test system: A549
Experiment: relative viability (normalised to negative control = 1, bortezomib = 0) (fraction); higher = less cytotoxic
Conditions: inflammatory serum-free RHB-A with cytokines + LPS, 5 d + 24 h CellTiter-Blue
Method: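 A549 KRAS-mutant NSCLC cells, pre-treated 5 µM GSK126 or vehicle (DMSO), were seeded at 250 cells/well in 384-well plates in serum-free RHB-A medium with inflammatory cytokines/LPS and treated with Selleck kinase inhibitor and NCI oncology compounds at 30 or 300 nM in triplicate, refreshed at 48 h. Viability was read by CellTiter-Blue after 5 d plus 24 h and normalised per plate with cellHTS2 (mean of bortezomib positive control = 0, mean of negative control = 1).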

[1] = compound 30 nM, GSK126 pretreatment: 5 uM GSK126
[2] = compound 30 nM, GSK126 pretreatment: none (vehicle)
[3] = compound 300 nM, GSK126 pretreatment: 5 uM GSK126
[4] = compound 300 nM, GSK126 pretreatment: none (vehicle)

| SMILES | relative viability [1] | relative viability [2] | relative viability [3] | relative viability [4] |
| --- | --- | --- | --- | --- |
| Oc1ncc(N(CCCl)CCCl)c(O)n1 [Uracil mustard] | 0.792 ± 0.024 | 0.801 ± 0.027 | 0.81 ± 0.029 | 0.87 ± 0.03 |
| NCCCNCCSP(=O)(O)O [Amifostine] | 0.96 ± 0.16 | 0.908 ± 0.078 | 0.964 ± 0.12 | 0.96 ± 0.078 |
| Cn1cc(C2=C(c3cn(C4CCN(Cc5ccccn5)CC4)c4ccccc34)C(=O)NC2=O)c2ccccc21 [Enzastaurin] | 0.823 ± 0.11 | 0.831 ± 0.05 | 0.789 ± 0.042 | 0.802 ± 0.037 |
| Cc1ccccc1-n1c(Cn2ncc3c(N)ncnc32)nc2cccc(C)c2c1=O | 0.756 ± 0.055 | 0.787 ± 0.046 | 0.689 ± 0.12 | 0.857 ± 0.13 |
| N[C@@H](Cc1ccc(N(CCCl)CCCl)cc1)C(=O)O [Melphalan] | 0.835 ± 0.054 | 0.819 ± 0.11 | 0.874 ± 0.13 | 0.876 ± 0.068 |
| Cc1ccccc1-n1c(Cn2cnc3c(N)ncnc32)nc2cccc(C)c2c1=O | 0.828 ± 0.076 | 0.784 ± 0.083 | 0.79 ± 0.088 | 0.875 ± 0.056 |
| C=C1C[C@@H]2[C@H](CC[C@]3(C)C(=O)CC[C@@H]23)[C@@]2(C)C=CC(=O)C=C12 [Exemestane] | 0.797 ± 0.073 | 0.82 ± 0.079 | 0.839 ± 0.17 | 0.971 ± 0.086 |
| Cn1c(CCCC(=O)O)nc2cc(N(CCCl)CCCl)ccc21 [bendamustine hydrochloride] | 0.713 ± 0.012 | 0.729 ± 0.045 | 0.784 ± 0.012 | 0.865 ± 0.056 |
| O=P1(NCCCl)OCCCN1CCCl (stereo not given) [Ifosfamide] | 0.792 ± 0.087 | 0.806 ± 0.063 | 0.803 ± 0.16 | 0.91 ± 0.11 |
| CCN1CCN(C(=O)Cc2ccc(Nc3ncc(F)c(Nc4ccc(C(=O)Nc5ccccc5Cl)cc4)n3)cc2)CC1 [Aurora A Inhibitor I] | 0.988 ± 0.045 | 1.02 ± 0.032 | 0.808 ± 0.14 | 0.671 ± 0.027 |
